Shown are actives, neighbours in structure and some others; about 1.3% of the full set was active somewhere.
C2C12 statin: suppression of simvastatin myotoxicity; C2C12 myotubes + simvastatin, ATP luminescence, 48 h; scaled: DMSO 0, geranylgeraniol control 100; rescue of ATP level, % at 7.49 µM; 330,000 compounds, 0.78% hits;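 active means mean ATP rescue above about 67%, or every replicate alone reaching that limit, limit read from the data, passing the limit was not always enough; inconclusive means no clear call, values can overlap the other calls; inactive means mean under the limit and some replicate under it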;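 further: myotubes were challenged with 10 µM simvastatin during compound exposure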
AI-2 QS modul: modulators of Vibrio harveyi AI-2 quorum sensing system. Vibrio harveyi JMH597 AI-2 luminescence/OD600 ratio, 9 h; active compounds read low; strain lacks LuxN and CqsS sensors; 0 = neutral-control median. activity change, % at 7.5 µM. 300,000 compounds, 0.4% hits; in the data active means activity change below about -75%, passing the limit was not always enough; inconclusive means no clear call, values can overlap the other calls;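 further: luminescence divided by OD600 gain over 9 h not by final OD600 alone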
PGC1a acetyl inh: PGC1a acetylation modulation, inhibitor mode. U2OS PGC1a acetylation, AlphaScreen anti-acetyl-lysine; with virally co-expressed GCN5 acetyltransferase. inhibition, % at 15.6 µM. AID 651687. 350,000 compounds, 0.17% hits;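 active means every replicate shows inhibition of at least 40%; inconclusive means mean inhibition at least 40% but some replicate below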;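 further: 0% = neutral control wells and 100% = positive control wells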
HIF activator: HIF pathway transcriptional activation; U2OS HRE-luciferase reporter, luminescence; normalized: DMSO 0%, desferrioxamine 100%; activation, % at 7.5 µM (by protocol); 300,000 compounds, 0.32% hits;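 active means mean activation of at least 10% of the iron chelator positive control signal, with at least half of replicates also reaching 10%; inconclusive means mean and replicate majority disagree about reaching 10%; inactive means mean and most replicates under 10%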
Rce1 inhib: blocks yeast Ras-converting enzyme | yeast membranes, quenched prenylated peptide cleavage fluorescence | calls only | 290,000 compounds, 0.27% hits;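 active means fall in fluorescence gain of 50% or more versus controls, with final raw signal at or below 3038400; inconclusive means same 50% fall but final raw signal above 3038400; inactive means fall in fluorescence gain under 50%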;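 further: plate controls were neutral control wells for no effect and wells lacking membranes for full effect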
Target sequence (Q03530 whole entry, looked up): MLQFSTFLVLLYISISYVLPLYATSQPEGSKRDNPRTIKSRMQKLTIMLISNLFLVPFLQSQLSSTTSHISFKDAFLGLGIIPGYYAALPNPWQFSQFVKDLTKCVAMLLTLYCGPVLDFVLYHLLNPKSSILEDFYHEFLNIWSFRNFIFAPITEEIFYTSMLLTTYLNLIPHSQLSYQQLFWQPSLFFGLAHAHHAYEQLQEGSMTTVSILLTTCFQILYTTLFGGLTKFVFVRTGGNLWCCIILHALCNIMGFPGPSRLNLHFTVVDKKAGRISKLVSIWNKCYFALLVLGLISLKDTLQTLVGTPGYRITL
The depositor's hits bear a star; i = inactive; u = inconclusive; x = no result given; + = active, no number; ! = a repeat was not active.

SMILES	C2C12 statin	AI-2 QS modul	PGC1a acetyl inh	HIF activator	Rce1 inhib
CO[C@@H]1CN(C)C(=O)c2cc(NC(=O)C3CC3)ccc2OC[C@@H](C)N(CCc2ccccc2)C[C@@H]1C	0	x	3	x	x
Cc1cccc(-c2oc3ccccc3c2-c2ccc3c(c2)OCO3)c1	-4	20	x	2	+
COc1ccc(S(=O)(=O)Nc2cccc3c2O[C@H](CN(C)C)[C@@H](C)CN([C@H](C)CO)C3=O)cc1	127*!	x	0	x	x
COC(=O)C[C@@H]1C[C@@H]2c3cc(NC(=O)CC4CC4)ccc3O[C@@H]2[C@@H](CO)O1	-2	x	4	x	x
CO[C@H]1CN(C)C(=O)c2ccc(NC(=O)C3CC3)cc2OC[C@H](C)N(Cc2cncnc2)C[C@@H]1C	-20	x	11	x	x
O=C(Nc1ccc(S(=O)(=O)Nc2ccccn2)cc1)c1cccc(Cl)c1	74*	u	x	0	i
CCC1(c2ccccc2)NC(=O)N(CC(=O)Nc2ccc3c(C)cc(=O)oc3c2)C1=O (configuration not stated)	-30	15	-1	1	+
O=C(Cc1cccnc1)N1CC(=O)N2[C@H](CO)[C@H](c3ccc(C#CC4CCCCC4)cc3)[C@H]2C1	x	x	8	x	x
O=C(NC1CC1)c1ccc2c(c1)N(Cc1ccccc1)CCS2	4	5	0	1	+
Nc1c(C(=O)NCCN2CCOCC2)c2nc3ccccc3nc2n1-c1cccc(F)c1	-6	15	2	0	+
COc1ccc(NC(=O)Nc2ccc3c(c2)C(=O)N([C@@H](C)CO)C[C@@H](C)[C@H](CN(C)C(=O)C2CCCCC2)OCCCC[C@H](C)O3)cc1	u	x	-12	x	x
Cc1ccc(S(=O)(=O)N[C@@H]2C=C[C@@H](CC(=O)NCCN3CCCCC3)O[C@H]2CO)cc1	-17	x	-10	x	x
CCOC(=O)c1nn(-c2ccc(F)cc2)c(C)c1C(C)=O	74*	16	1	0	i
C[C@@H]1CCCCO[C@@H](CN(C)C(=O)NC2CCCCC2)[C@@H](C)CN([C@@H](C)CO)C(=O)c2cc(NC(=O)c3ccccc3)ccc2O1	x	x	12	x	x
Cc1cc(N2CCN(c3ccccc3)CC2)n2nnnc2n1	149*	14	-2	0	i
Cn1cnc(S(=O)(=O)N2CCCCN3[C@H](CO)[C@H](c4ccc(C#CC5CC5)cc4)[C@H]3C2)c1	x	x	9	x	x
CN1CCN(CCN2CCn3c2nc2ccccc23)CC1	81*	20	-6	0	i
C[C@H]1CN([C@@H](C)CO)C(=O)Cc2cc(NC(=O)CCC(F)(F)F)ccc2O[C@@H]1CN(C)C(=O)Nc1cccc2ccccc12	-8	x	0	x	x
O=C(NCCc1ccccc1)c1cc(-c2ccco2)on1	-10	35	9	23*	i
Cc1cc(N2CCCC2)nc(-c2ccccc2O)n1	115*	4	-9	1	i
Cc1ccc(S(=O)(=O)Nc2ccc3c(c2)C(=O)N([C@@H](C)CO)C[C@H](C)[C@H](CN(C)C(=O)Nc2c(C)noc2C)OCCCC[C@@H](C)O3)cc1	x	x	5	x	x
CCc1ccc(C(=O)COC(=O)c2nn(C)c(=O)c3ccccc23)cc1	1	-3	1	0	i
COc1ccc(NC(=O)N(C)C[C@H]2Oc3c(NC(=O)NC(C)C)cccc3C(=O)N([C@H](C)CO)C[C@@H]2C)cc1	96*	x	-20	x	x
CCOc1ccc(N2C(=O)CC(SCCN)C2=O)cc1 (configuration not stated)	-2	-49	-16	3	i
NC(=O)N1N=C2/C(=C/c3ccccc3)CCCC2C1c1ccccc1 (configuration not stated)	24	1	4	0	+
SMILES	C2C12 statin	AI-2 QS modul	PGC1a acetyl inh	HIF activator	Rce1 inhib
COc1ccc(CNC(=O)C2CCCN(S(=O)(=O)c3ccc4c(c3)CCCN4C(C)=O)C2)cc1 (configuration not stated)	120*	24	4	0	i
Cc1ccc(C(C(=O)NC2CCCC2)N(C(=O)Cc2cccs2)c2ccc3c(c2)OCCO3)cc1 (configuration not stated)	106*	23	-20	0	i
O=C(N/N=C/c1ccccc1O)c1ccncc1	-9	5	28	5	i
O=C(C#Cc1cccc([N+](=O)[O-])c1)c1ccccc1	-508	-55	17	2	i
O=C(Nc1ccc(S(=O)(=O)N2CCC(C(=O)NC3CCCCC3)CC2)cc1)c1ccco1	179*	17	-8	-1	x
O=C(CC1CC2CCC1C2)OCC(=O)c1c[nH]c2ccccc12 (configuration not stated)	24	-84*	-3	4	i
COc1ccc(NC(=O)CN2CCCN(S(=O)(=O)c3ccc(F)cc3)CC2)c(OC)c1	94*	56	13	0	i
CC(c1nc2ccccc2c(=O)[nH]1)N1CCN(C)CC1 (configuration not stated)	117*	15	-15	0	i
COc1ccc(-c2noc(-c3ccccc3C(=O)Nc3cccnc3)n2)cc1	103*	27	35	0	i
C/C(=N\NC(=O)CN1CCCCC1)c1ccccc1O	4	-11	44*	13*	i
O=c1c2[nH]c3cccc(Cl)c3c2ncn1CCN1CCCCC1	103*	25	1	0	i
C[C@@H]1CN([C@H](C)CO)C(=O)c2cc(-c3ccccc3F)cnc2O[C@H]1CN(C)Cc1cccc(C(=O)O)c1	5	x	0	x	x
O=S(=O)(N[C@@H]1CC[C@H](CCn2cc(C3CC3)nn2)O[C@H]1CO)c1ccc(Cl)cc1	7	x	-6	x	x
C[C@H]1CN([C@@H](C)CO)C(=O)c2cc(C3=CCCCC3)cnc2O[C@@H]1CN(C)C(=O)c1cccnc1	5	x	-3	x	x
CNC[C@@H]1OCCCC[C@@H](C)Oc2ccc(NC(=O)c3ccncc3)cc2C(=O)N([C@H](C)CO)C[C@@H]1C	-16	x	24	x	x
O=C(COC(=O)CC1CC2CCC1C2)NCc1ccc(F)cc1 (configuration not stated)	3	x	7	x	x
Cc1noc(C)c1S(=O)(=O)Nc1ccc2c(c1)C(=O)N([C@@H](C)CO)C[C@H](C)[C@H](CN(C)C(=O)CCC(F)(F)F)OCCCC[C@@H](C)O2	x	x	-9	x	x
COc1ccc(S(=O)(=O)N[C@@H]2C=C[C@H](CC(=O)N3CCN(c4ccccc4)CC3)O[C@@H]2CO)cc1	4	x	-6	x	x
CCN(C(=O)COC(=O)c1cc(-c2ccc(C)o2)nc2ccccc12)C1CCS(=O)(=O)C1 (configuration not stated)	x	20	-2	0	i
CCNC(=O)Nc1ccc2c(c1)C(=O)N(C)[C@H]1CC[C@@H](CC(=O)NCC3CC3)O[C@H]1CO2	-1	x	-1	x	x
C[C@@H]1CN([C@@H](C)CO)C(=O)c2cc(NC(=O)CCC(F)(F)F)ccc2O[C@@H](C)CCCCO[C@H]1CN(C)S(=O)(=O)c1cn(C)cn1	44	x	x	x	x
c1ccc(CCc2nc(-c3cccnc3)no2)cc1	-5	-93*	9	2	i
Cc1nc(N)nc(N)c1/C=C/C(C)(C)c1ccc(Cl)cc1	x	-89*	-7	-2	i
O=C(Cc1ccccc1)N1CC(=O)N2[C@H](CO)[C@H](c3ccc(C#CCc4ccccc4)cc3)[C@H]2C1	x	x	20	x	x
CCOC(=O)C1=C(C)N(CCCC(=O)O)C(=O)NC1c1ccccc1OC(=O)c1cccs1 (configuration not stated)	x	-2	x	0	+

High-throughput results (PubChem BioAssay)
